Among the data in PubChem BioAssay AID504397 (Broad Institute, 2011) are outcome values, retold here.

Structures are written as SMILES. Results with a measured potency or affinity are listed apart. Calls of active or inactive are those of the source. The rule behind the calls is not given here.

The test can be described thus: toxicity toward cultured mammalian cells – cell-based, plate reader, cherry-pick samples, cytotoxicity control, dose response (AID 504397). The following applies: plate reader viability; series mostly up to 35 µM.
Consider `Cc1ccc(/C=N/NC(=O)c2nnn(-c3nonc3N)c2C(C)C)o1`, for which the molecule was classed as inactive.
With `COc1cccc(/C=N/NC(=O)c2nnn(-c3nonc3N)c2C(C)C)c1OCc1ccc(F)cc1` the entry was “inactive”; with `O=[N+]([O-])c1ccc(-c2cnc(SC(c3ccccc3)c3ccccc3)[nH]2)cc1`, “inactive”; with `CC(C)c1c(C(=O)N/N=C/c2c[nH]c3ccccc23)nnn1-c1nonc1N`, “inactive”.
With `CS(=O)(=O)c1ccc(C(=O)OCC(=O)N(CCc2ccccc2)Cc2ccccc2)cc1` the entry was “inactive”.
As for `Cc1ccc(NC(=O)CCc2ccc(S(=O)(=O)NC3CCCCC3)cc2)cc1`, the result was inactive.
With `O=c1c(-c2ccccc2)c(O)c2ccccc2n1-c1ccccc1` the entry was “inactive”.
Take `CN(C(=O)COC(=O)c1cn(-c2ccccc2)nc1-c1ccccc1)C1CCS(=O)(=O)C1` (stereo unspecified): the call was inactive.
For the molecule `NC(=NCCCCCCN=C(N)/N=C(\N)Nc1ccc(Cl)cc1)/N=C(\N)Nc1ccc(Cl)cc1`, the result was inactive.
In the case of `CN(C)S(=O)(=O)c1ccc(NC(=O)/C=C/c2ccccc2Cl)cc1` it was “inactive”; in that of `Cc1ccccc1NS(=O)(=O)c1ccc(C(=O)NCC(c2ccccc2)N(C)C)cc1` (stereo unspecified), “inactive”.
In the case of `CCOc1cc(S(=O)(=O)N(Cc2ccccc2)Cc2ccccc2)c(OCC)cc1-n1cnnn1` it was “inactive”; in that of `CC1(c2ccc(OCC#N)cc2)C=C(c2ccc(OCC#N)cc2)n2nc(C(F)(F)F)nc2N1` (stereo unspecified), “inactive”; in that of `O=C(Nc1ccc(Cl)c([N+](=O)[O-])c1)C(Sc1ccccc1)c1ccccc1` (stereo unspecified), “inactive”.
With `Cc1ccc(OCCn2c3ccccc3n3nc(C)c(=O)nc23)cc1` the entry was “inactive”; with `CCn1cc(/C=C(\NC(=O)c2ccccc2F)C(=O)N2CCCC2)c2ccccc21`, “inactive”; with `CCCOc1ccc(-c2c(C(=O)N/N=C/c3cccs3)nnn2-c2nonc2N)cc1`, “inactive”.
For the molecule `Cc1csc2nc(=O)c3ccccc3n12`, the outcome was inactive.
Turning to `CCOc1ccc(-n2c(SCc3ccc([N+](=O)[O-])cc3)nnc2-c2ccc(OC)cc2)cc1`, the call was inactive.
With `COc1ccc(C2Nc3ccccc3C(=O)N2Cc2ccccc2)cc1COc1ccccn1` (stereo unspecified) the entry was “inactive”.
In the case of `Cc1ccc(N=Cc2c(O)n(C)c(=O)n(C)c2=O)nc1` it was “inactive”; in that of `COc1ccccc1N1CCN(c2ncc(C(=O)N3CCN(c4cccc(Cl)c4)CC3)c3ccccc23)CC1`, “inactive”.
With `CCn1cc(/C=C(\NC(=O)c2ccccc2)C(=O)N2CCOCC2)c2ccccc21`, the molecule was classed as inactive.
In the case of `CN1C(=O)/C(=C/c2cccc(Cl)c2)Sc2ccc(C(=O)N3CCOCC3)cc21` it was “inactive”.
In the case of `CN(C)CCN(C(=O)c1ccc2ccccc2c1)c1nc2ccc(Br)cc2s1` it was “inactive”; in that of `CN(C(=O)COC(=O)c1cc([N+](=O)[O-])ccc1Sc1ccccc1)C1CCS(=O)(=O)C1` (stereo unspecified), “inactive”; in that of `CCCCNC(=S)N=Nc1c(O)n(Cc2ccccc2)c2ccccc12`, “inactive”.
In the case of `CS(=O)(=O)Nc1ccccc1C(=O)NC1CC2CCC1C2` (stereo unspecified) it was “inactive”; in that of `O=C(c1cnc2n(c1=O)CCS2)N1CCN(C(c2ccccc2)c2ccc(Cl)cc2)CC1` (stereo unspecified), “inactive”.
For `Nc1nnnn1/N=C/c1ccccc1OCc1ccc(Cl)cc1Cl`, the result was inactive.
In the case of `CN(C)CCCN(C(=O)c1cc(-c2cccs2)nc2ccccc12)c1nc2ccc(F)cc2s1` it was “inactive”.
